Rows were chosen to be rich in hits. Some 21% of all compounds tested hit in one or more screens of this group.
Cycloheximide cs – Cycloheximide Counterscreen for Small Molecule Inhibitors of Shiga Toxin | cell reporter, cycloheximide protein synthesis inhibition counterscreen | max response, % | 300,000 compounds, 12% hits; in the data active = max response mostly above about 13%, no sharp cut-off; inactive = mostly below about 14%; note: read at 38.3 µM for the half of the compounds with a filed dose; 0% is about no effect
Shiga toxin inh – A qHTS for Small Molecule Inhibitors of Shiga Toxin; Vero cells, Shiga toxin protein synthesis inhibition reporter; inhibition, % at 38.7 µM; 290,000 compounds, 9.2% hits; in the data active = inhibition mostly above about 28%, no sharp cut-off; inactive = mostly below about 43%; note: 0% is about no effect
Pf growth 96h – Primary qHTS for delayed death inhibitors of the malarial parasite plastid, 96 hour incubation. P. falciparum luciferase reporter growth, 96 h. Potency, µM (highest dose often 28.7 µM), for inactives: top-dose activity change, negative = inhibition, usual class: inhibitors. 320,000 compounds, 6.9% hits; note: potency is the fitted concentration of half-maximal effect; % is set by controls: 0 for no effect and ±100 for the full control effect
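Cell-based qHTS: luciferase-tagged P. falciparum in erythrocytes (2% hematocrit, 0.05% parasitemia final) incubated with compounds for 96 hours, 37 C, 5% CO2; luciferase detection reagent then added and luminescence measured.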
Pf growth 48h – Primary qHTS for delayed death inhibitors of the malarial parasite plastid, 48 hour incubation | P. falciparum luciferase growth in erythrocytes, 48 h | AID 504832, 2011 | 310,000 compounds, 5.9% hits | Potency, µM (highest dose often 28.7 µM), inactives show at the highest dose activity change, negative = inhibition, actives largely listed as inhibitors; note: potency is the fitted concentration of half-maximal effect; % is set by controls: 0 for no effect and ±100 for the full control effect
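Luciferase-expressing P. falciparum in infected erythrocytes (2% hematocrit, 0.1% parasitemia final) in RPMI 1640/0.5% Albumax were exposed to compound for 48 hours at 37 C, 5% CO2; growth read as luminescence.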
HCV inhibitor – qHTS Assay for Inhibitors of Hepatitis C Virus (HCV) | Huh7.5.1 HCVcc-Cre infection, luciferase reporter, 44 h | Potency, µM (titrated, usually from 41.8 µM), for the others: top-dose activity change, negative = inhibition, actives largely listed as inhibitors | 340,000 compounds, 3.4% hits | AID 651820, 2012; note: potency is the fitted concentration of half-maximal effect; % is set by controls: 0 for no effect and ±100 for the full control effect
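Compounds are dispensed onto cells plated 4 h earlier at 1,000 per well, with HCVcc-Cre virus (about 0.5 moi) added next. Following 44 h of culture, luminescent signal is measured for 15 sec after 15 min with substrate at room temperature.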
HCMV inh – qHTS Assay for inhibitors of the human cytomegalovirus (HCMV); HFF cells, HCMV-luciferase reporter, 72 h; hits give low values; activity change, negative = inhibition, % at 57.5 µM; 410,000 compounds, 4.5% hits; AID 1259415, 2018; in the data active = activity change below about -60%; inconclusive = no clear call, values can overlap the other calls; inactive = above about -39%; note: % is set by controls: 0 for no effect and ±100 for the full control effect
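Two compound doses tested in HFFs infected with HCMV-luciferase, MOI 1 PFU/cell, 72 h at 37C. Lysate luminescence read with OneGlo; data normalized against buffer-only and 10uM Salinomycin inhibitor controls.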
An asterisk follows results filed as active; i = inactive; ? = inconclusive; . = not tested or not shown; + = active, no number; [ ] = another dose, or the depositor's remark. Unless noted, calls come from the whole dose curve; as a rule, active = well fitted inhibition curve with a large enough effect; inconclusive = small, poorly fitted or top-dose-only effect, or another doubt; inactive = no such curve, though single readings can be large or run the other way.

SMILES	Cycloheximide cs	Shiga toxin inh	Pf growth 96h	Pf growth 48h	HCV inhibitor	HCMV inh
CC(C)COP(=O)(c1ccc(N(C)C)cc1)C(O)c1ccccc1F (stereo not given)	-5	-14	-15%	-9%	3.5µM*	-6
COc1cccc(N2C(=O)CSC23C(=O)N(CC(=O)Nc2cc(C)ccc2C)c2ccccc23)c1 (stereo not given)	.	.	.	.	.	10
COc1ccc(C(=O)Cc2ccc3c(c2)OCO3)c(O)c1	101*	+	220%	265%	3%	39
Cc1ccc(CN(C(=O)Cn2nnc3ccccc32)C(C(=O)NCc2ccco2)c2ccc(C)o2)cc1 (stereo not given)	16*	42*	?	?	?	-31
CC1(C)CC(=O)c2c(nn(-c3ccccc3)c2N)C1	-1	-14	-20%	-9%	8%	17
Cc1ccc(C(=O)O/N=C(\N)Cc2cccs2)c(Cl)c1	82*	85*	?	-13%	?	.
COCCN(C(=O)CSc1n[nH]c(-c2ccccc2)n1)c1c(N)n(Cc2ccccc2)c(=O)[nH]c1=O	.	.	-8%	?	25%	-3
COC(=O)C1=C(C)N(c2cc(C)cc(C)c2)/C(=C/c2ccc(O)cc2)C1=O	3	4	4%	?	?	-96*
O=C(Nc1ccc2c(c1)OCCO2)c1ccc(Br)o1	42*	91*	-14%	-35%	-29%	70
COc1ccc(NC(=O)NCCN2CCN(c3cc(OC)ccc3OC)CC2)cc1	1	-8	-25%	-9%	-25%	29
CCCc1c(C(=O)Nc2ccc(C(F)(F)F)cc2)cnn1-c1ccccc1	1	-3	?	?	?	-16
Cc1c(Cl)cccc1NC(=O)CSc1nc2ncc(Cl)cc2[nH]1	-3	3	-7%	?	?	-16
CC(=O)NCCc1nc2ccccc2n1CCCCOc1ccc(Cl)cc1	.	.	.	.	.	-27
C=CCN(c1ccc(C(=O)NCCSc2ccccc2)cc1)S(C)(=O)=O	33*	120*	15µM*	21%	-13%	84
c1ccc(-c2c(-c3ccccc3)n(Cc3ccco3)c3ncnc(NCCCn4ccnc4)c23)cc1	-4	-15	2.1µM*	.	?	.
COc1cc(C(=O)NCc2nnc(SCC(=O)Nc3cccc(C)c3)o2)cc(OC)c1OC	-6	-9	7.4µM*	.	11%	36
COc1ccc(/C=C(\NC(=O)c2ccc(OC)cc2)C(=O)N2CCCCC2)cc1	2	10	-11%	14%	5%	-33
O=C(Cc1ccc2c(c1)CCCC2)Nc1ccc2ccccc2c1	43*	+	13%	29%	-7%	52
COc1ccc(NC(=O)c2ccc3c(c2)CCN3S(C)(=O)=O)cc1	.	.	.	.	.	-10
N#C/C(=C(/O)c1cccc(F)c1)c1nc2ccccc2s1	12*	8	111%	67%	-14%	-70*
Cc1cccc(C)c1NC(=O)C1N=Cc2ccccc2N=C1c1cccc(Br)c1 (stereo not given)	.	.	.	.	.	35
COc1cccc(CNc2ccc(F)c([N+](=O)[O-])c2)c1O	30*	47*	20%	9%	-29%	?
C=CCn1c(SCC(=O)c2cc(C)n(CC3CCCO3)c2C)nnc1-c1ccccc1 (stereo not given)	8	23	9.3µM*	?	-11%	20
Cc1ccccc1NC(=S)c1nc2ccccc2[nH]1	42*	+	-21%	3.3µM*	?	16
Cc1ccc(NS(=O)(=O)c2ccc(Br)s2)nc1	8	42	0%	29%	3.5µM*	?
SMILES	Cycloheximide cs	Shiga toxin inh	Pf growth 96h	Pf growth 48h	HCV inhibitor	HCMV inh
COc1ccc(C(=O)NCc2ccc3c(c2)CCN3C(=O)c2ccc(Cl)cc2)c(OC)c1	.	.	.	.	.	31
NC(=O)c1ccc(NC(=O)COC(=O)CCC2CCCCC2)cc1	.	.	.	.	1%	-11
O=C(COC(=O)CN1C(=O)NC2(CCCCC2)C1=O)Nc1cc(F)ccc1F	.	.	.	.	11%	-9
CC(Sc1ncnc2ccccc12)C(=O)Nc1ccc2c(c1)OCCO2 (stereo not given)	14	-2	94%	2%	13µM*	-73*
CCCNC(=O)NS(=O)(=O)c1ccc(Cl)cc1	-3	-10	-16%	12%	-10%[8.37 µM]	55
COC(=O)c1c(C)oc(C)c1S(=O)(=O)N1CCOCC1	1	-6	63%	34%	16%	16
COc1ccc(OC)c(N=CC2=C(O)CC(C)(C)CC2=O)c1	4	-5	.	7%	11%	35
O=C(c1ccc(NS(=O)(=O)c2ccc(F)cc2)cc1)N1CCC1	.	.	-5%	18%	11%	-33
CN(CC(=O)Nc1cc(S(=O)(=O)N2CCCC2)ccc1Cl)Cc1nc2ccccc2c(=O)[nH]1	.	.	.	.	?	65
O=C(/C=C/c1ccccc1O)c1ccc(Cl)cc1	41*	58*	15µM*	27%	-3%	32
COc1ccc(NC(=O)CNC(c2ccccc2)c2ccccc2)cc1Cl	-4	-4	0%	0%	-15%	56
COCCOc1ccc(C(F)(F)F)cc1NC(=O)c1ccccc1	-5	-9	0%	1%	-5%	13
COC(=O)c1nnn(-c2cc(Cl)cc(Cl)c2)c1C(=O)OC	-3	-4	29%	30%	23%	34
CN(C1CCCCC1)S(=O)(=O)c1ccc2c(c1)c(=O)c(C(=O)NCCCN1CCCC1)cn2C	-7	-3	13µM*	.	-10%	-23
O=c1oc(/C=C/c2ccc([N+](=O)[O-])s2)nc2ccccc12	12*	17	0.083µM*	?	11%	.
O=C(Cc1cccs1)N/N=C/C(Cl)=C/c1ccccc1	31*	118*	?	77%	-3%	-6
Cn1cc(C(c2ccccc2OCC(=O)O)c2cn(C)c3ccccc23)c2ccccc21	-1	-10	5.2µM*	32%	20%	41
O=C(NN=C1C2CC3CC(C2)CC1C3)c1cccs1	48*	73*	60%	.	12%	15
COc1ccc(NS(=O)(=O)c2cc(C(=O)N3CCCCCC3)ccc2C)cc1	.	.	.	.	?	-8
S=C(NCCc1ccccc1)N1CCN(C(c2ccccc2)c2ccccc2)CC1	2	13	?	9.3µM*	?	3
Cc1csc(=S)n1-c1ccccc1	-2	-18	?	-14%	21%	-6
CCOC(=O)C1CCCCN1S(=O)(=O)c1cc2c(cc1C)NC(=O)CO2 (stereo not given)	-4	11	1%	12%	-28%	?
CCOC(=O)C1(CC2CC2)CCN(S(=O)(=O)/C=C/c2ccccc2)CC1	3	-1	?	-18%	-9%	-19
O=C(CSc1ccc2nnc(CCNC(=O)c3ccccc3)n2n1)NCc1ccccc1	1	18	?	-29%	3%	2

Screening results: PubChem, National Center for Advancing Translational Sciences (NCATS)
